Calls of active or inactive are those of the source. How the source made its calls: active means hit-call score of the fitted dose curve at least 0.9, where 1 is the maximum; inactive means score below 0.9.

This test can be described thus: CEETOX_H295R_11DCORT: CeeTox H295R High-throughput Steroidogenesis Assay for 11-Deoxycortisol (11DCORT) (AID 2283432).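 On AC50: human adrenal H295R cells prestimulated with 10 µM forskolin for 48 h; 11-deoxycortisol secreted into the medium measured by LC-MS/MS.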 Conditions: actives raise or lower the signal. In short, it runs like this: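 H295R cells prestimulated 48 h with 10 uM forskolin, then exposed 48 h to chemical in 0.1% DMSO. 11-Deoxycortisol in medium quantified by HPLC-MS/MS after MTBE extraction; bidirectional fit versus DMSO. MTT viability read in same wells.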
For orientation: AC50 means the concentration at which the activity in the assay is half-maximal. With `CC(=O)N1CCN(c2ccc(OC[C@H]3CO[C@](Cn4ccnc4)(c4ccc(Cl)cc4Cl)O3)cc2)CC1`, the AC50 is 783 nM (active).

Consider `CCCCCCCCN(C)CCCCCCCC`, for which the call was inactive.

Take `Cc1cc2c(cc1C(F)(F)F)N(C(=O)Nc1ccc(Oc3cccnc3C)nc1)CC2`: the AC50 was 381 nM (active).

For the compound `OC12N=C(c3ccccc3)SC1Cc1cc(Cl)ccc12` (stereo not given), the AC50 is 32800 nM (active).

`Cc1ccc2oc(CN(Cc3ccccc3)C(=O)Nc3c(F)cc(F)cc3F)c(-c3ccc(Cl)cc3)c2c1`: the compound was classed as inactive.

Consider `Clc1ccccc1C(c1ccccc1)(c1ccccc1)n1ccnc1`, for which the AC50 is 142 nM (active).

For `CC(C)(c1cc(Br)c(O)c(Br)c1)c1cc(Br)c(O)c(Br)c1`, the compound was called inactive.

As for `NC(=O)c1nc(-c2cccc(-c3cc(F)ccc3OCC(F)(F)C(F)(F)F)c2)n[nH]1`, the call was inactive.

In the case of `COc1cccc([C@H](O)C2CCN(CCc3ccc(F)cc3)CC2)c1OC`, the concentration at half-maximal activity (AC50) is 27000 nM (active).

As to `CC(C)(C)c1cc(/C=C2\SC(N)=NC2=O)cc(C(C)(C)C)c1O`, the call was inactive.

For the origin of these results see PubChem BioAssay (EPA / NIEHS).
